About 83,000 compounds went through this panel and 20% of them were active in at least one assay; those are over-represented in the sample as a whole.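 Method: cells in 96-well plates; compound added at one concentration; 48 h incubation; percent growth measured; values under 10 scored active.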 A number with no mark means an inactive call. Active and inactive are the calls of the source.
Columns and labels:
Test in all cases: NCI-60 one-dose screen, 48 h (100 = growth as untreated, 0 = no growth, -100 = all killed)
Settings in all cases: 10 µM
HCT-15 colon = tested on: HCT-15 colon
HT29 colon = tested on: HT29 colon
SNB-75 CNS = tested on: SNB-75 CNS
SNB-19 CNS = tested on: SNB-19 CNS
U251 CNS = tested on: U251 CNS
PC-3 prostate = tested on: PC-3 prostate
SK-MEL-5 melanoma = tested on: SK-MEL-5 melanoma
UACC-62 melanoma = tested on: UACC-62 melanoma
LOX IMVI melanoma = tested on: LOX IMVI melanoma
SK-MEL-28 melanoma = tested on: SK-MEL-28 melanoma
SK-MEL-2 melanoma = tested on: SK-MEL-2 melanoma
EKVX NSCLC = tested on: EKVX NSCLC
SN12C renal = tested on: SN12C renal
UO-31 renal = tested on: UO-31 renal
TK-10 renal = tested on: TK-10 renal
ACHN renal = tested on: ACHN renal
CAKI-1 renal = tested on: CAKI-1 renal
A498 renal = tested on: A498 renal
CCRF-CEM leukemia = tested on: CCRF-CEM leukemia
MOLT-4 leukemia = tested on: MOLT-4 leukemia

SMILES	growth (HCT-15 colon) [%]	growth (HT29 colon) [%]	growth (SNB-75 CNS)	growth (SNB-19 CNS)	growth (U251 CNS)	growth (PC-3 prostate) [%]	growth (SK-MEL-5 melanoma)	growth (UACC-62 melanoma) [%]	growth (LOX IMVI melanoma) [%]	growth (SK-MEL-28 melanoma) [%]	growth (SK-MEL-2 melanoma) [%]	growth (EKVX NSCLC) [%]	growth (SN12C renal) [%]	growth (UO-31 renal)	growth (TK-10 renal) [%]	growth (ACHN renal)	growth (CAKI-1 renal)	growth (A498 renal) [%]	growth (CCRF-CEM leukemia)	growth (MOLT-4 leukemia) [%]
Cn1c(N)c(N=Cc2ccccc2)c(=O)n(C)c1=O	103	101	91.4%	105%	110%	105	108%	115	104	110	97.1	100	104	81.5%	117	104%	98%	116	112%	99.4
CC(C)CCN(CCCNc1c2c(nc3cc(Cl)ccc13)CCCC2)CCC(C)C	44.5	23	84.4%	90.6%	59.4%	56.8	57.8%	82.8	51	83.4	103	54.4	71.6	27.2%	78.1	92.4%	56.5%	59	61.6%	47
CC(=O)Oc1ccc(C2=Cc3ccc(OC(C)=O)cc3OC2C)cc1 (stereo not given)	48.4	93.7	49%	85.2%	43.3%	66.3	50.2%	45	44.4	62.1	61	56.7	66.9	18.6%	82.7	10%	43.6%	82.6	24.3%	36.7
Nc1nc(SCC#CCCl)c2[nH]cnc2n1	45.1	53.9	63%	57.1%	43.8%	62.6	29.5%	44	27.8	72.8	57.2	54.4	44.8	-6.63% (active)	37	44%	9.59% (active)	53.8	23.3%	35.8
CCOC(=O)c1cc2c(n1Cc1ccccc1)-c1oncc1CC2	65.3	35.4	89.2%	86.2%	95.6%	76.2	73.5%	75.8	80.9	89.8	85.7	77	98.6	25.4%	101	82.1%	36.5%	48.4	53.1%	25.2
O=C(c1ccccc1)C(Sc1ccccc1)c1ccccc1 (stereo not given)	60.7	45.6	101%	110%	79.4%	73	108%	83.5	74.5	94.1	62	106	87.7	79.9%	101	34.5%	82.5%	92.1	89.9%	67
CC[C@@]1(C(N)=O)CC2C=CC1C2 (stereo not given in full)	116	106	92.4%	107%	113%	93.1	106%	107	105	112	105	102	102	95.5%	108	113%	103%	123	87.9%	88.3
Cc1ccc2nc3[nH]c(=O)[nH]c(=O)c3c(N)c2c1	84	83.3	90%	86.2%	89.1%	85.6	84%	47.3	75.2	98.3	98	59.9	72.6	54.9%	78.2	60.2%	58%	115	77.7%	86.6
COC(=O)CCCCCCCCC(C)c1ccc(C(C)=O)cc1 (stereo not given)	103	101	122%	110%	107%	106	111%	116	98.2	130	96	95.3	110	96.9%	98.3	99.3%	97.6%	112	111%	89.8
CC(C)/C(=N/O)c1ccccc1	110	97.4	94.5%	102%	112%	102	104%	107	94.5	113	101	102	102	93.8%	104	107%	107%	113	103%	94
COc1ccc(C2=Cc3ccc(OC(C)=O)cc3OC2)cc1	82.4	97.2	107%	98.8%	89.3%	90.5	90.6%	85.4	82.7	112	97.5	66.2	87.2	49.1%	102	80.8%	88.2%	82.2	70.8%	44.5
COc1cc(/C=C/C(=O)c2cc(-c3ccc(C(F)(F)F)cc3)ccc2O)cc(OC)c1OC	60	60.5	78.6%	75.4%	69%	44.4	47.2%	53.5	19.2	92.2	70.1	61.2	66.7	46.7%	98	68.4%	47.2%	82.6	7.45% (active)	15.5
[O-]c1c[n+](-c2ccc(Cl)cc2)no1	99.4	118	90.4%	95.9%	102%	91.4	95.6%	91.5	98	109	102	103	92.9	84.8%	116	106%	108%	98.7	111%	102
COc1ccc2c(c1)/C(=C/c1cc(OC)c(OC)c(OC)c1)C(=O)N2C	12.6	11.8	-14.6% (active)	4.75% (active)	5.64% (active)	38.3	-12.7% (active)	18.9	10.8	28.8	24.3	47.3	25.3	16.9%	22.1	26.9%	-8.56% (active)	23.4	20.4%	16
COc1ccc(C(=O)n2nc(CC(=O)NCc3ccccc3)nc2N)cc1	107	108	92.9%	97.3%	105%	101	111%	93	101	108	97.5	113	92.5	82.9%	103	117%	110%	110	104%	89.8
CCOC(=O)C(CCC1=NC(C)(C)CC(C)O1)C(=O)OCC (stereo not given)	46	32	104%	106%	82.3%	76.3	108%	93.3	90.1	107	34.1	107	95.7	77.5%	101	6.26% (active)	45.7%	106	111%	68.8

— PubChem BioAssay (NCI)
